The source of these data is PubChem BioAssay.

The structures appear in SMILES notation. Values without a mark were called inactive. No rule for the calls is given here.

The target in the test is Pantothenate synthetase (Mycobacterium tuberculosis (strain ATCC 25618 / H37Rv)) (UniProt P9WIL5). Kind of test: Coupled enzyme confirmation of inhibitors against recombinant Mtb PanC (AID 375).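 Also: 0% = full reaction with vehicle and 100% = no enzyme background.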 The following applies: coupled enzyme assay; at 10 µM, hits give high values.
Chain of Pantothenate synthetase (Mycobacterium tuberculosis (strain ATCC 25618 / H37Rv)) (P9WIL5 whole entry, looked up): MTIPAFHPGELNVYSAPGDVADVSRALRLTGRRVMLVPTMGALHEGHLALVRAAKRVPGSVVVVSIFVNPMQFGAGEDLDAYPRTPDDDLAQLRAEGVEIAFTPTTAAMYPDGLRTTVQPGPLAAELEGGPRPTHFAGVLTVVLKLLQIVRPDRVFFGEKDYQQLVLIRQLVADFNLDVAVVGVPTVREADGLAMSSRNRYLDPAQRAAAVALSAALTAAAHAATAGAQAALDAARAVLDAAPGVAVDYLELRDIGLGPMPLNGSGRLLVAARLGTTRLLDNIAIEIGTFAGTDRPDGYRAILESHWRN
With `CCOC(=O)c1c(NC(=O)Cn2c(=O)oc3ccccc32)oc(C)c1C(C)=O`, the inhibition was 0%. For `N#CC1=C(N)N(c2ccccc2)C(c2ccccc2)C1(C#N)C#N` (stereo not drawn) the value was 0%.

Consider `O=S1(=O)C=C(Sc2nc3ccccc3s2)c2ccccc21`, for which the inhibition was 0%.

As to `COCC(=O)Nc1sc2c(c1C(=O)OC)C(C(=O)OC)CC2` (stereo not drawn), the inhibition is 0%. In the case of `CCN1C(=O)Cc2cc(S(=O)(=O)N3CCOCC3)ccc21` it was 9%. In the case of `CCc1nnc(NC(=O)c2ccc(COc3ccccc3)o2)s1` it was 6%; in that of `O=C(NC12CC3CC(CC(C3)C1)C2)C1CCCN1C(=O)NC1CCCCC1` (stereo not drawn), 0%. With `Cc1ccc(-c2nc3ccccc3[nH]2)s1`, the inhibition is 0%. For the compound `CCN1C(=O)/C(=C/N(C)c2ccccc2)OC1=S`, the inhibition is 4%. In the case of `O=C(NCc1ccco1)c1noc2c1CCCCC2` it was 12%; in that of `O=C(CCc1nc2ccccc2[nH]1)Nc1ccc2c(c1)OCO2`, 0%; in that of `c1ccc(Cn2nnc3c(N4CCC5(CC4)OCCO5)ncnc32)cc1`, 0%.

In the case of `CCOC(=O)c1ccc2[nH]c3c(c2c1)CN(C)CC3`, the inhibition is 1%.

`COc1ccc(Nc2nc(-c3sc(N)nc3C)cs2)cc1`: the inhibition was 3%. In the case of `CC(C)NCC(O)COc1ccc(CC(N)=O)cc1` (stereo not drawn) it was 0%; in that of `COc1ccc(CCNC(=O)C2=COCCO2)cc1`, 0%; in that of `O=c1c2c3nc4ccccc4nc3n(CC3CCCO3)c2ncn1CCc1ccccc1` (stereo not drawn), 9%.

Regarding `CCCCc1cc(=O)oc2cc(OCC(=O)N(CC)CC)c(Cl)cc12`, the inhibition was 0%.
